We go through 31 molecules from PubChem BioAssay (EPA / NIEHS).

Molecules are shown by their SMILES. Active and inactive are the calls of the source. How the source made its calls: active means hit-call score of the fitted dose curve at least 0.9, where 1 is the maximum; inactive means score below 0.9.

Experiment [1] has as its target Bile acid receptor (Homo sapiens) (UniProt Q96RI1). The experiment can be described thus: ATG_IR1_CIS: Attagene CIS-FACTORIAL HepG2 Assay for human Nuclear Receptor Subfamily 1 Group H Member 4 (NR1H4), IR1 submotif (AID 2282946). The note with it: IR1 reporter transcription, actives raise or lower the signal. The gist of the method:
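Fluorescence of capillary-separated, HpaI-digested RT-PCR reporter products gave IR1-element mRNA induction in HepG2 cells 24 h after dosing. Endogenous transcription factors drove the cis-regulated reporters; activity was fitted bidirectionally against DMSO.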

The nature of experiment [2]: ATG_ISRE_CIS: Attagene CIS-FACTORIAL HepG2 Assay for human Interferon Regulatory Factor 1 (IRF1) binding to an Interferon-Stimulated Response Element (ISRE) (AID 2282948). The note with it: HepG2 ISRE cis-reporter (Attagene), mRNA transcription readout; actives raise or lower the signal. In short, it runs like this: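 Endogenous transcription factor activity read as reporter transcript abundance via RT-PCR and capillary electrophoresis. HepG2 cells transiently transfected, 24 h chemical exposure. Gain or loss fitted against DMSO baseline.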

A short description of experiment [3]: ATG_M_32_CIS: Attagene CIS-FACTORIAL HepG2 Assay for M32 Transcription Factor (Internal Marker) (AID 2282949).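 Further: background control marker of the multiplexed CIS panel rather than a real target.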 To be noted: HepG2 Attagene cis-factorial M32 reporter, mRNA; actives raise or lower the signal. The gist of the method: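 Transient MRTU transfection of HepG2; 24 h compound treatment; TriZol RNA, oligo(dT) RT, reporter PCR, 6-FAM primer extension, HpaI cut, CE. Gain/loss of signal vs DMSO.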

Experiment [4] can be described thus: ATG_M_06_CIS: Attagene CIS-FACTORIAL HepG2 Assay for M06 Transcription Factor (Internal Marker) (AID 2282950). The note with it: HepG2 Attagene CIS-FACTORIAL M06 internal marker reporter; actives raise or lower the signal. The gist of the method: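 Internal background marker within multiplexed cis-reporter HepG2 system. Cells transiently transfected, dosed 24 h; reporter mRNA measured by RT-PCR, HpaI digestion and capillary electrophoresis. Bidirectional fit relative to DMSO.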

In experiment [5] the target is Hypoxia-inducible factor 1-alpha (Homo sapiens) (UniProt Q16665). The experiment can be described thus: ATG_HIF1a_CIS: Attagene CIS-FACTORIAL HepG2 Assay for human Hypoxia Inducible Factor 1 (HIF1A) (AID 2282951). To be noted: HepG2 Attagene cis-factorial HIF1a reporter transcription; actives raise or lower the signal. In short, it runs like this: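 Transient MRTU transfection of human HepG2 liver cells, 24 h compound treatment, then total RNA isolation, oligo(dT) reverse transcription, PCR amplification, fluorescent labelling and capillary electrophoresis of reporter fragments. Gain or loss relative to DMSO.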

For experiment [6], the target named is Hepatocyte nuclear factor 6 (Homo sapiens) (UniProt Q9UBC0). The experiment can be described thus: ATG_HNF6_CIS: Attagene CIS-FACTORIAL HepG2 Assay for human Hepatocyte Nuclear Factor 6 (HNF6) (AID 2282952). To be noted: HepG2 Attagene cis-factorial HNF6 reporter transcription; actives raise or lower the signal. The gist of the method:
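Endogenous factor activity read in transiently transfected HepG2 via promoter-regulated reporter transcripts. RNA harvested 24 h post-dosing, reverse-transcribed, PCR-amplified, FAM-labelled, HpaI-digested and resolved by capillary electrophoresis; fitted in both directions against DMSO.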

The target in experiment [7] is Heat shock factor protein 1 (Homo sapiens) (UniProt Q00613). The experiment can be described thus: ATG_HSE_CIS: Attagene CIS-FACTORIAL HepG2 Assay for human Heat Shock Transcription Factor 1 (HSE) (AID 2282953). The note with it: HepG2 HSE cis-reporter, Attagene RNA transcription; actives raise or lower the signal. The gist of the method:
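HepG2 cells transfected with cis-promoter reporter units sensing endogenous transcription factor activity; reporter mRNA quantified 24 h post-dose by RT-PCR and capillary electrophoresis of 6-FAM-labelled products. Bidirectional fitting against DMSO.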

Experiment [8] can be described thus: ATG_MRE_CIS: Attagene CIS-FACTORIAL HepG2 Assay for human Metal Responsive Element (MRE) (AID 2282954). The note with it: HepG2 MRE cis-reporter transcription, Attagene multiplex; actives raise or lower the signal. In short, it runs like this: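 RT-PCR/capillary electrophoresis readout of reporter mRNA, 24 h post-dosing, in HepG2 cells transfected with multiplexed cis-regulated reporter constructs. Gain or loss of signal fitted bidirectionally against DMSO baseline.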

A short description of experiment [9]: ATG_GRE_CIS: Attagene CIS-FACTORIAL HepG2 Assay for human Glucocorticoid Response Elements (GRE) (AID 2282947). The note with it: HepG2 GRE cis-reporter, Attagene multiplex mRNA; actives raise or lower the signal. The gist of the method:
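Read-out: fluorescent reporter-transcript fragments separated by capillary electrophoresis after RT-PCR. Transiently transfected HepG2 cells carrying cis-element-driven reporter units were dosed for 24 h; gain or loss of signal fitted against DMSO control.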

Experiment [10] is described as follows: ATG_PBREM_CIS: Attagene CIS-FACTORIAL HepG2 Assay for human Phenobarbital-responsive Enhancer Module (PBREM) (AID 2282955). The note with it: HepG2 PBREM cis-reporter, Attagene multiplexed transcription; actives raise or lower the signal. The gist of the method: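 Endogenous transcription factors in human liver HepG2 cells drive a PBREM cis-element reporter, whose transcript level after 24 h treatment is quantified by RT-PCR with capillary electrophoresis; activity fitted in both directions against DMSO.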

By AC50 is commonly meant the concentration at which the activity in the assay is half-maximal.

Sequence of Hypoxia-inducible factor 1-alpha (Homo sapiens) (Q16665 whole entry, looked up, the tested form may be a part): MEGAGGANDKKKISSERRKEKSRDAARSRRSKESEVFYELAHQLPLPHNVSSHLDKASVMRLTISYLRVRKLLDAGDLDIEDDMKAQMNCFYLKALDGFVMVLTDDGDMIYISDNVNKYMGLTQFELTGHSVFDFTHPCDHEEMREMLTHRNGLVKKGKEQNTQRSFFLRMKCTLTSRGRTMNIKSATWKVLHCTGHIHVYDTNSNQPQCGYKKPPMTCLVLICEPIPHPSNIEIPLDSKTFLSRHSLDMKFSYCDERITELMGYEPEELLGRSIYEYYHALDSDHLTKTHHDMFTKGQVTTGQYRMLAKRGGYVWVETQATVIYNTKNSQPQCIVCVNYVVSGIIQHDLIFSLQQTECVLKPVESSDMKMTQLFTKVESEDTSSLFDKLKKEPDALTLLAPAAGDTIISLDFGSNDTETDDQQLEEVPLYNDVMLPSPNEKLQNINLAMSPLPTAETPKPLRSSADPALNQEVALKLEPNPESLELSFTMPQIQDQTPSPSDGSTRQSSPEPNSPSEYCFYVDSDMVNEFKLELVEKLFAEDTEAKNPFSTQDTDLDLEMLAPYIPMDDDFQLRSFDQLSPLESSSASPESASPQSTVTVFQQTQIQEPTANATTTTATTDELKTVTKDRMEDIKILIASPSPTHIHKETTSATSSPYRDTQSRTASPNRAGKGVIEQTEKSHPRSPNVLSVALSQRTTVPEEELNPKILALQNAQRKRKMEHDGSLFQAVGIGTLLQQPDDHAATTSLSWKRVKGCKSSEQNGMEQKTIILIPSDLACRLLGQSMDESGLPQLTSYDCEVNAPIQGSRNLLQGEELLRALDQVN
Sequence of Hepatocyte nuclear factor 6 (Homo sapiens) (Q9UBC0 whole entry, looked up): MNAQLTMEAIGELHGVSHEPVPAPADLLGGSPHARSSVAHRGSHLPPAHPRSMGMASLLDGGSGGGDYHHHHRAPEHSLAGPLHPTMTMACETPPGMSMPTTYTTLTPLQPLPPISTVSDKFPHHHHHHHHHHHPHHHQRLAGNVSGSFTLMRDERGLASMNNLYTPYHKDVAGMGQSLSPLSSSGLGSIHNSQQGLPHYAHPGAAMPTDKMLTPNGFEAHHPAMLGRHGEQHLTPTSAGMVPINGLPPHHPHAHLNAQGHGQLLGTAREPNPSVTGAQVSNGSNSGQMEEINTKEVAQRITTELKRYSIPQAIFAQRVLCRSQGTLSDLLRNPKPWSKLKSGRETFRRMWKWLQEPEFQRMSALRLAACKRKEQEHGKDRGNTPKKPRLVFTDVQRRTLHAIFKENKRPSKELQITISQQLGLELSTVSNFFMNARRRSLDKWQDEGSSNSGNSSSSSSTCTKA
Sequence of Heat shock factor protein 1 (Homo sapiens) (Q00613 whole entry, looked up): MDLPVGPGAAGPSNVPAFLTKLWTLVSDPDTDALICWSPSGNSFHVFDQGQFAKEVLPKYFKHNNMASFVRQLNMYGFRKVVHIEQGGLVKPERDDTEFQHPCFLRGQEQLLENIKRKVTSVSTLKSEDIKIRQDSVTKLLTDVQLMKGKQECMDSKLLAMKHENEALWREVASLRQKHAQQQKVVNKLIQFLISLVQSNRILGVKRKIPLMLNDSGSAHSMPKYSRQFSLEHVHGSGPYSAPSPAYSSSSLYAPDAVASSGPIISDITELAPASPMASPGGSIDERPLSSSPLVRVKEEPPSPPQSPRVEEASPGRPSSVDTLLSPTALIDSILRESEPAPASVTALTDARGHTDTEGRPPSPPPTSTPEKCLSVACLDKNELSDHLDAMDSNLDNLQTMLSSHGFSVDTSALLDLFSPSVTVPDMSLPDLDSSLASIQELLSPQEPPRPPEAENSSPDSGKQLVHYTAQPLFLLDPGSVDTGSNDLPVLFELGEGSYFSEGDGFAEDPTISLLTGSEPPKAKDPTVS
Sequence of Bile acid receptor (Homo sapiens) (Q96RI1 whole entry, looked up): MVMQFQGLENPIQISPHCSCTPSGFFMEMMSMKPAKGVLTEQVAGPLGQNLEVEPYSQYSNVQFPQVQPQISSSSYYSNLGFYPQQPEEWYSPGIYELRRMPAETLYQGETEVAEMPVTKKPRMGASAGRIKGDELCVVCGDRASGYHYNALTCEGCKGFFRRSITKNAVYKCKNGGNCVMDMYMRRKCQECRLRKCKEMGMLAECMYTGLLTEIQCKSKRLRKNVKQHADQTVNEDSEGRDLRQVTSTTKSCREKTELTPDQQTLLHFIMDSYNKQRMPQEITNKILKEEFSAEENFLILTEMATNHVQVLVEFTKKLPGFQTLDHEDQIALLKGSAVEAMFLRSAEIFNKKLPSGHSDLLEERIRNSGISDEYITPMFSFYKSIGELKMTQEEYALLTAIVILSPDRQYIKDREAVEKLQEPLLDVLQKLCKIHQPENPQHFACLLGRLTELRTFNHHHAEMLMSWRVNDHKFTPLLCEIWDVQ

As to `CS(=O)(=O)NC(=O)c1cc(Oc2ccc(C(F)(F)F)cc2Cl)ccc1[N+](=O)[O-]`, the molecule was called inactive in experiment [1], in experiment [2], in experiment [3], in experiment [4], in [5] and in [6]. For the same molecule, the result in [7] and in experiment [8] was inactive.

For the molecule `[O-][Cl+]O`, the molecule was classed as inactive in experiment [9], in experiment [2], in experiment [3], in experiment [4], in experiment [5] and in [6]. Further, the molecule was classed as inactive in [7] and in experiment [8].

For the molecule `c1ccc(C2CO2)cc1` (stereo unspecified), the result in experiment [9], in [2], in [3], in experiment [4], in experiment [5] and in experiment [6] was inactive. Besides, in experiment [7], the molecule was classed as inactive.

With `Clc1ccc(Cl)c(Cl)c1`, the molecule was called inactive in [2], in experiment [3], in experiment [5], in experiment [6], in experiment [8] and in experiment [10].

Take `[As]#[In]`: the molecule was classed as inactive in [9], in experiment [2], in [3], in experiment [6], in experiment [7] and in [10].

For the molecule `CCCCC(CC)COC(=O)c1ccc(C(=O)OCC(CC)CCCC)c(C(=O)OCC(CC)CCCC)c1` (stereo unspecified), the molecule was classed as inactive in [9], in [2], in experiment [3], in [6], in [7] and in [8]. For the same molecule, in experiment [10], the result was inactive.

As for `Cc1ccc(N)cc1`, the molecule was called inactive in experiment [2], in experiment [3], in [6], in experiment [7], in experiment [8] and in experiment [10].

For `CC(C)(C)OOC(C)(C)CCC(C)(C)OOC(C)(C)C`, the molecule was called inactive in experiment [9], in experiment [2], in experiment [3], in [5], in experiment [6] and in [7]. Besides, the result in experiment [8] and in experiment [10] was inactive.

`C1=Cc2cccc3cccc1c23`: the outcome in experiment [9], in experiment [2], in [3], in experiment [6], in experiment [7] and in experiment [8] was inactive.

In the case of `C[N+](C)(C)CC1CO1` (stereo unspecified), the result in experiment [2], in experiment [3], in experiment [4], in experiment [5], in [6] and in experiment [7] was inactive.

In the case of `c1ccc2c(c1)-c1cccc3cccc-2c13`, the molecule was called inactive in [2], in experiment [4], in experiment [6], in [7] and in experiment [8]. In [3], the AC50 was 0.00928 µM (active).

Take `CCC12COCN1COC2`: the result in experiment [2], in [3], in [4], in [5], in [6] and in experiment [7] was inactive. In experiment [8], the result was inactive.

For `COc1cc(C=O)cc2c1[C@H](COC(N)=O)[C@]1(OC(C)=O)ON2C[C@H]2[C@@H]1N2C(C)=O`, the AC50 in [2] was 0.54 µM (active); in experiment [5], 0.155 µM (active); in experiment [6], 9.05 µM (active); in experiment [7] it was 8.4 µM (active). Also, the outcome in experiment [3], in [4] and in experiment [10] was inactive.

For `c1ccc2c(c1)oc1ccccc12`, the molecule was called inactive in experiment [9], in experiment [2], in experiment [3], in [6], in [7] and in experiment [8]. The outcome in experiment [10] was inactive.

As for `CC(C)(C)OOC(=O)c1ccccc1`, the molecule was classed as inactive in experiment [9], in experiment [2], in experiment [3], in experiment [5], in experiment [6] and in experiment [7]. Moreover, in [10], the result was inactive. In addition, the half-maximal activity concentration (AC50) in experiment [8] was 147 µM (active).

With `Nc1cc(Cl)cc(C(=O)O)c1Cl`, the molecule was classed as inactive in experiment [2], in experiment [3], in [6] and in [7].

For the molecule `c1ccc(N=Nc2ccccc2)cc1`, the call in experiment [9], in experiment [2], in [3], in experiment [5], in experiment [6] and in [7] was inactive. The call in experiment [8] and in experiment [10] was inactive.

As for `CC(O)CCO` (stereo unspecified), the molecule was classed as inactive in [2], in [3], in experiment [6], in experiment [7], in [8] and in experiment [10].

With `Cn1cc(-c2ccccc2)c(=O)c(-c2cccc(C(F)(F)F)c2)c1`, the result in experiment [9], in experiment [3], in experiment [6] and in [7] was inactive. For the same molecule, the concentration at half-maximal activity (AC50) in experiment [2] is 61.1 µM (active).

For the molecule `ClC1=C(Cl)C2(Cl)C3C(Cl)C=CC3C1(Cl)C2(Cl)Cl` (stereo unspecified), the call in experiment [9], in experiment [2], in experiment [3], in experiment [5], in [6] and in experiment [7] was inactive. Moreover, in experiment [10], the result was inactive. In addition, in experiment [8], the AC50 was 127 µM (active).

Consider `C=CCc1ccc2c(c1)OCO2`, for which the result in [2], in experiment [3], in [5], in experiment [6] and in [7] was inactive.

`[Cl-].[Cl-].[Hg+2]`: the molecule was called inactive in experiment [2], in [3], in experiment [6], in [7] and in experiment [8].

For `N#CC(Br)(Br)C(N)=O`, the outcome in experiment [2], in experiment [3], in experiment [4], in experiment [5], in experiment [6] and in [7] was inactive.

Regarding `Nc1ccc(Oc2ccc(N)cc2)cc1`, the outcome in [9], in experiment [2], in experiment [3], in experiment [5], in experiment [6] and in experiment [7] was inactive. The outcome in experiment [10] was inactive.

For `Oc1ccccc1Cl`, the molecule was classed as inactive in experiment [9], in experiment [2], in experiment [3], in experiment [6], in [7] and in experiment [10].

With `O=[N+]([O-])c1ccc(Oc2ccc(Cl)cc2Cl)cc1`, the molecule was called inactive in experiment [9], in experiment [2], in experiment [3], in experiment [6] and in [7]. Besides, in experiment [8], the AC50 was 50.1 µM (active).

`O=Cc1ccco1`: the outcome in [2], in [3], in experiment [5], in experiment [6], in experiment [7] and in [8] was inactive.

Regarding `O=C(O)C1C2CCC(O2)C1C(=O)O` (stereo unspecified), the outcome in experiment [9], in [6] and in experiment [7] was inactive. Besides, the AC50 was 61.9 µM (active) in experiment [2], 159 µM (active) in [3], 149 µM (active) in experiment [8] and 160 µM (active) in experiment [10].

Consider `Cc1ccc(N)c(N)c1`, for which the outcome in experiment [9], in experiment [2], in experiment [3], in [5], in [6] and in experiment [7] was inactive. The AC50 in experiment [8] is 29.1 µM (active).

For the molecule `Cc1ccc([N+](=O)[O-])cc1`, the molecule was classed as inactive in experiment [9], in experiment [2], in experiment [3], in [5], in experiment [6] and in experiment [7]. In addition, in experiment [8], the molecule was classed as inactive.

As for `O=C(Oc1ccc(Br)cc1)N1CCN2CCC1CC2`, the molecule was called inactive in experiment [9], in experiment [2], in experiment [3], in [6] and in experiment [7].
